From PubChem BioAssay (NCI)
The panel holds about 83,000 compounds, 20% with a hit somewhere; the sample as a whole holds those more often.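 Interpretation: 100, growth as untreated; towards 0, rising growth inhibition; 0, no net growth; 0 to -100, cell death. Compounds scoring below 10 were considered active.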 A number with no mark means an inactive call. Active and inactive are the calls of the source.

Key:
Test in all cases: NCI-60 one-dose screen, 48 h (100 = growth as untreated, 0 = no growth, -100 = all killed)
Conditions in all cases: 10 µM
[1] = test system: DU-145 prostate
[2] = test system: K-562 leukemia
[3] = test system: MALME-3M melanoma
[4] = test system: MDA-MB-231 breast
[5] = test system: SF-268 CNS
[6] = test system: SF-295 CNS
[7] = test system: SF-539 CNS
[8] = test system: UACC-257 melanoma
[9] = test system: M14 melanoma

| SMILES | growth [1] | growth [2] | growth [3] | growth [4] | growth [5] | growth [6] | growth [7] | growth [8] | growth [9] |
| --- | --- | --- | --- | --- | --- | --- | --- | --- | --- |
| Cc1ccc2nc(COc3ccc(C(=O)NNC(=S)NCCc4ccccc4)cc3)[nH]c2c1 | 98.9% | 85.7% | 64.8% | 29.6% | 33.6% | 79.3% | -1.98% (active) | 103% | 106% |
| COc1cc2c3c(n(CCCNC(C)C)c(=O)c2cc1OC)-c1nc2c(cc1C3=O)OCO2 | 8.46% (active) | 2.95% (active) | -92.3% (active) | -90.5% (active) | -72.5% (active) | 11.7% | -6.71% (active) | -30.4% (active) | -48.8% (active) |
| CC1(c2ccccc2)NC(=O)N(CC(=O)Nc2ccc(C(=O)/C=C/c3ccc(Cl)cc3)cc2)C1=O (configuration not stated) | 28% | 2.06% (active) | 34.8% | 13.6% | 19.7% | 8.45% (active) | -89.3% (active) | 20.6% | -26.9% (active) |
| COc1cccc2nc(Nc3cccc(NC(=O)c4ccc(CN5CCCN(C)CC5)c(C(F)(F)F)c4)c3)ccc12 | -83.4% (active) | 5.93% (active) | -96.3% (active) | -99.1% (active) | -50.3% (active) | -97.7% (active) | -100% (active) | -86% (active) | -90.5% (active) |
| O=c1[nH]c2ccccc2cc1CSc1ccc(Nc2nccc(-c3ccc(C(F)(F)F)cc3)n2)cc1 | 32.3% | 54.9% | 6.21% (active) | 11.9% | 40.4% | -62.6% (active) | 12% | 90% | 80.1% |
| O=C(CNc1nc(-c2ccccc2)cs1)Nc1ccccc1 | 14.1% | 5.68% (active) | -61% (active) | -30.7% (active) | 8.59% (active) | -1.92% (active) | -93.7% (active) | -14.3% (active) | -73.8% (active) |
| CSc1nc(-c2cccc(C)c2)c2cc(-c3ccccc3)n(C)c2n1 | 31.4% | 12% | 20.1% | 33.1% | 25.7% | 17.3% | 14.3% | 40.5% | 21% |
| CCN1CCN(Cc2ccc(C(=O)Nc3cccc(-c4cn(-c5ccc6oc(=O)ccc6c5)nn4)c3)cc2C(F)(F)F)CC1 | -100% (active) | -61.7% (active) | -100% (active) | -100% (active) | -32.5% (active) | -100% (active) | -100% (active) | -49.9% (active) | -100% (active) |
| O=C(N/C(=C1/OCCN1Cc1ccccc1)[P+](c1ccccc1)(c1ccccc1)c1ccccc1)c1ccccc1 | -15.1% (active) | 8.08% (active) | -60.6% (active) | 0.242% (active) | 21.1% | 31.4% | 25.3% | -4.84% (active) | 19.4% |
| Cc1cccc(-c2nc(Nc3ccccc3C(=O)O)c3ccccc3n2)c1 | 50.5% | 28.7% | 37.2% | 66.1% | 37.5% | 27.1% | 47.7% | 49.2% | 25.2% |
| NS(=O)(=O)c1ccc(NC(=O)CSc2ccc(-c3ccc(Cl)cc3)nn2)c(Br)c1 | 32.5% | 74.6% | 29.2% | 8.72% (active) | 27.9% | 3.43% (active) | 28.4% | 75.5% | 85.1% |
| COc1ccc(C(=O)/C=C/c2cc(C(F)(F)F)cc(C(F)(F)F)c2)cc1S(N)(=O)=O | -41.4% (active) | 8.85% (active) | -94.7% (active) | -77.8% (active) | 6.18% (active) | -86% (active) | -98.4% (active) | -55.5% (active) | -75.8% (active) |
| O=C(CNc1nc(-c2ccccc2)cs1)Nc1ccc(Cl)cc1[N+](=O)[O-] | 10.1% | 4.23% (active) | -70.5% (active) | -66.7% (active) | -58.4% (active) | -49.7% (active) | -86.8% (active) | -17.2% (active) | -13.1% (active) |
| Cc1cc(C)nc(NS(=O)(=O)c2ccc(N/C(N)=N/c3nccc(-c4ccccc4)n3)cc2)n1 | 88.8% | 49.3% | 63.3% | 59.4% | 82% | 52.2% | 70% | 94% | 88.4% |
| Cc1ccn2c(C(=O)c3ccccc3)cc(-c3cc(-c4ccc(N(C)C)cc4)c(C#N)c(N)n3)c2c1 | 56.4% | 70.9% | 63.6% | 25.7% | 61.2% | 69.3% | -62.1% (active) | 85.7% | 81.3% |
| CCCn1c(=O)c2[nH]c(-c3ccc(OCc4nc5ccccc5[nH]4)cc3)nc2n(CCC)c1=O | 54% | 76% | -36.4% (active) | -42.6% (active) | 38% | 37.4% | -44.3% (active) | 82.3% | 73.7% |
| CC1(c2ccccc2)NC(=O)N(CC(=O)Nc2ccc(C(=O)/C=C/C=C/c3ccccc3)cc2)C1=O (configuration not stated) | 61.3% | 14.8% | 81.3% | 63.1% | 57.1% | 5.15% (active) | 20.5% | 63.6% | 59.3% |
| COc1ccc2[nH]c(=O)c(CSc3ccc(Nc4nccc(-c5ccc(Cl)cc5)n4)cc3)cc2c1 | 111% | 81.9% | 113% | 90.1% | 99.9% | 102% | -41% (active) | 120% | 109% |
| O=c1[nH]c2ccc(Cl)cc2cc1CSc1ccc(Nc2nccc(-c3ccc(Cl)cc3)n2)cc1 | 4.82% (active) | 59.3% | 57.5% | 47% | 58.5% | 105% | 45.7% | 96.9% | 84.4% |
| CC(=O)c1ccc(Nc2nc(SC(C)C)nc(-c3ccccc3)c2C#N)cc1 | 43.8% | 43% | 8.39% (active) | -0.399% (active) | 41.1% | -40.7% (active) | -17.4% (active) | 96.1% | 73.8% |
| O=C(CNc1nc(-c2ccccc2)cs1)Nc1cccc(Cl)c1 | 53.5% | 19.6% | 64.1% | 30.8% | 30.6% | 22.4% | 42.3% | 62.9% | 34% |
| C#CCNC(=O)CCC(=O)OC[C@]12CC[C@@H](C(=C)C)[C@@H]1C1CC[C@@H]3[C@@]4(C)CCCNC(C)(C)[C@@H]4CC[C@@]3(C)[C@]1(C)CC2 (some centres not stated) | 17.8% | 3.14% (active) | -93.6% (active) | -47.9% (active) | 42.8% | -85.5% (active) | -99.3% (active) | -78.4% (active) | -80.4% (active) |
| [2H]C([2H])([2H])Oc1ccc2ncc(C#Cc3cncc(C(=O)Nc4ccc(CN5CCN(C)CC5)c(C(F)(F)F)c4)c3)n2n1 | -98.8% (active) | 1.31% (active) | -81.1% (active) | -90.5% (active) | -42.8% (active) | -77% (active) | -90.2% (active) | -65.9% (active) | -61.9% (active) |
| COc1ccc(-c2nc(Nc3ccccc3S(N)(=O)=O)c3ccccc3n2)cc1 | 7.82% (active) | 34.1% | -7.51% (active) | -33.6% (active) | 22.5% | 61.3% | -4.27% (active) | 91.2% | 75.8% |
| O=C(CSc1nnc(-c2c[nH]c3ccccc23)n1-c1ccccc1)Nc1ccc(C(=O)/C=C/c2cccc([N+](=O)[O-])c2)cc1 | 95.9% | 86.1% | 90.9% | 91.7% | 78.8% | 88.4% | 89.6% | 102% | 94.1% |
| O=c1[nH]c2ccc(Cl)cc2cc1CSc1ccc(Nc2nccc(-c3ccc4ccccc4c3)n2)cc1 | 38.3% | 85.7% | 20% | 55.2% | 68% | 111% | 94.1% | 112% | 88.4% |
| CCCCSc1nc(Nc2ccc(/C(C)=N/NC(N)=S)cc2)c(C#N)c(-c2ccccc2)n1 | 36.2% | 33% | 35.2% | 18.3% | 67% | 24.7% | 19.3% | 90.3% | 76.6% |
| COc1cc(/C=C/C(=O)c2ccc(NC(=O)CN3C(=O)NC(C)(c4ccccc4)C3=O)cc2)cc(OC)c1OC (configuration not stated) | 12.4% | 16% | 69.5% | 26.5% | 23% | 46.7% | -50.4% (active) | 52.6% | 46.8% |
